# Source: ChEMBL document CHEMBL3988442, “University of Dundee, Small-Polar-MMV Screening Library” (2021)
# For some assays here: Potency and affinity values are given separately.
# Legend:
# Parameters in all cases: scale not given: direction of the effect not stated beside the values
# [1] = biological target: Protein translocase subunit SecA (Escherichia coli (strain K12)) (UniProt P10408); assay: Assay to Identify E. coli SecA ATPase Inhibitors; assay type: functional; conditions: 30 µM
# [2] = biological target: T1, Ubiquitin-activating enzyme e1, putative (Leishmania donovani (strain BPK282A1)) (UniProt E9BSI1); assay: Leishmania donovani Ubiquitin Activating Enzyme (LdE1); assay type: functional; conditions: 30 µM
# T1 sequence (whole entry): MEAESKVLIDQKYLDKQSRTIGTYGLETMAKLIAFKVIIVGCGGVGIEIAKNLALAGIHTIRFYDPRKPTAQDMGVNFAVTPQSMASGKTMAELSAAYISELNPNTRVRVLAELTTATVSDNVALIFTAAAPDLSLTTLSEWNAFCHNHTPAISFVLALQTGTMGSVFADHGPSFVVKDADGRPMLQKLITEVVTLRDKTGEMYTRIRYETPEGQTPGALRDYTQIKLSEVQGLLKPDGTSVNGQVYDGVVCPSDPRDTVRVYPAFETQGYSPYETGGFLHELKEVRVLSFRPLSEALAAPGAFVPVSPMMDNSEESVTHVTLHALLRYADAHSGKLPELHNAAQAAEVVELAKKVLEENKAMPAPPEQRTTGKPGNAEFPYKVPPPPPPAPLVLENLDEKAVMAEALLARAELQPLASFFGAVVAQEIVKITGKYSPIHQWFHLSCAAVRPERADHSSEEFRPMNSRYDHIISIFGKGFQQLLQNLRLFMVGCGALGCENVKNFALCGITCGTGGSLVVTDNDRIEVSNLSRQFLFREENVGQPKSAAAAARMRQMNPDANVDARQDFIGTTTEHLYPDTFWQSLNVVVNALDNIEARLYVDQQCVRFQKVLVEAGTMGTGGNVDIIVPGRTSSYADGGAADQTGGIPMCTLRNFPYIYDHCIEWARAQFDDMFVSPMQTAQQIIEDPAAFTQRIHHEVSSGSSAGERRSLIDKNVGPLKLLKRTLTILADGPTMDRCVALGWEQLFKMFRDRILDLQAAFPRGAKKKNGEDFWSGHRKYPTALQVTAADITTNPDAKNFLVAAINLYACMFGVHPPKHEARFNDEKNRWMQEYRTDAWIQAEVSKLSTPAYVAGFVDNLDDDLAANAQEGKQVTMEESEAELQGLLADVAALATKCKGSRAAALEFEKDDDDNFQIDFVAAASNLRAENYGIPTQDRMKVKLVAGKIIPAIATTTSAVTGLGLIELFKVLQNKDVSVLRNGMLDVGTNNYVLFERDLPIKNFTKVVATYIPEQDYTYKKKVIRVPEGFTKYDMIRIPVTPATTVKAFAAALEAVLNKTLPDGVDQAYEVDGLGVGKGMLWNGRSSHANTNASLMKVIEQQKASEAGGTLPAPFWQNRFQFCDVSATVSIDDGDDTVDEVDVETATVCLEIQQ
# [3] = biological target: AMP-activated protein kinase, AMPK (Homo sapiens) (UniProt P54646+O43741+P54619+Q9UGJ0+Q9Y478+Q13131+Q9UGI9); assay: AMP-dependent Kinase enzyme assay. An in vitro enzyme assay that detects ADP turnover that is directly proportional to AMPK activity. This uses naive AMPK that is activated during the assay with MK-8722; assay type: functional; conditions: 30 µM
# [4] = biological target: Sialic acid-binding Ig-like lectin 9 (Homo sapiens) (UniProt Q9Y336); assay: Hs-Siglec9 ALPHAscreen SOP 20170721; conditions: 10 µM
# Trypanosoma cruzi = assay: Trypanosoma cruzi phosphomannomutase and mannose-1-phosphate guanylyltransferase assay; assay type: functional; conditions: 10 µM
# [5] = biological target: T2, Arginase-2, mitochondrial (Homo sapiens) (UniProt P78540); assay: in vitro enzyme assay to detect the production of urea directly proportional to the activity of Arginase II; assay type: functional; conditions: 33.3 µM; note: in the data most compounds retested in dose-response had high values
# T2 sequence (whole entry): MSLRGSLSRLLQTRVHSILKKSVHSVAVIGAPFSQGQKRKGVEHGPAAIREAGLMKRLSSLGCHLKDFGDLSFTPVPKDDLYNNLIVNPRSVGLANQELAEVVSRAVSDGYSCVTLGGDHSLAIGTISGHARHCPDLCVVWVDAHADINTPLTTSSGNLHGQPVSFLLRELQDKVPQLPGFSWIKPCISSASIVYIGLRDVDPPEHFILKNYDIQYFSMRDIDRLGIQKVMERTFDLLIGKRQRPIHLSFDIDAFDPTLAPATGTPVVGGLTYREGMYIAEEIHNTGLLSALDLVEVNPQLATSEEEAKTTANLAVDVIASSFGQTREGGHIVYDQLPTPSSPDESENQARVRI
# [6] = biological target: T3, Proteasome subunit beta (Trypanosoma cruzi) (UniProt O96673); assay: Trypanosoma cruzi proteasome chymotrypsin-like activity (TcProtChymo) assay.; note: in the data most compounds retested in dose-response had high values; assay type: functional; conditions: 9.37 µM
# T3 sequence (whole entry): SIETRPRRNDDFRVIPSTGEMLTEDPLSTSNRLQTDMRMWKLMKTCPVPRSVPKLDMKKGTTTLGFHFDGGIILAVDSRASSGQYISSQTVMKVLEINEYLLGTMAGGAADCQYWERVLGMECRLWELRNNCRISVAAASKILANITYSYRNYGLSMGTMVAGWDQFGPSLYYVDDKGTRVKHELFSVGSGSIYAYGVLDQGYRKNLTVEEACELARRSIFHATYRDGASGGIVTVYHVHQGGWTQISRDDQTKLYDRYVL
# Homo sapiens = organism: Homo sapiens; assay: To identify inhibition of the IFN signalling (Jak-Stat) pathway via expression of an eGFP reporter gene under the control of an IFN-stimulated response element (ISRE) containing MxA promoter.; assay type: functional; conditions: 30 µM
# [7] = biological target: T4, Tyrosyl-tRNA synthetase, putative (Trypanosoma cruzi (strain CL Brener)) (UniProt Q4DSP6); assay: Trypanosoma cruzi tyrosyl tRNA synthetase (TcYRS) _High Tyrosine SOP; assay type: functional; conditions: 30 µM; note: in the data most compounds retested in dose-response had high values
# T4 sequence (whole entry): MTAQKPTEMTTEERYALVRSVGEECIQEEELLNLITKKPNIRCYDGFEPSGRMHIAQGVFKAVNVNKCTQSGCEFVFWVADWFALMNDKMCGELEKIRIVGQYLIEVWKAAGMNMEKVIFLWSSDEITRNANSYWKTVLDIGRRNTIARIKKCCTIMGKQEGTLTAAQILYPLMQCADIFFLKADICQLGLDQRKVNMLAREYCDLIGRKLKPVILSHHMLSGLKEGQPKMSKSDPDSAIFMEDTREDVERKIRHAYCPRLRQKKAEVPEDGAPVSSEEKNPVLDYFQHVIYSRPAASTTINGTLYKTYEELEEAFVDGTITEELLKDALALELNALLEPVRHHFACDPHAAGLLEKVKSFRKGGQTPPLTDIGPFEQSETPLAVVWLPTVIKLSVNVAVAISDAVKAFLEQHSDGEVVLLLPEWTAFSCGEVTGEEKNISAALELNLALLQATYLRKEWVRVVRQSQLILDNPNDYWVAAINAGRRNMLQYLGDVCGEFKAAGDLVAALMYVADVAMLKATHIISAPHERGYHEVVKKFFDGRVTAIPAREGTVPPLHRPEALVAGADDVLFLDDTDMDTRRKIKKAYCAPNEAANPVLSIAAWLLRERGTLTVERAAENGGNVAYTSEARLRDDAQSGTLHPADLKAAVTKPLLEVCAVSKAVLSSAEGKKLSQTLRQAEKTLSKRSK
# [8] = biological target: T4, Tyrosyl-tRNA synthetase, putative (Trypanosoma cruzi (strain CL Brener)); assay: Trypanosoma cruzi tyrosyl tRNA synthetase (TcYRS) SOP; assay type: functional; conditions: 30 µM
# [9] = biological target: Chromo domain-containing protein 1 (Saccharomyces cerevisiae (strain ATCC 204508 / S288c) (Baker's yeast)) (UniProt P32657); assay: ScCHD-1 Enzyme Inhibition Assay; assay type: functional; conditions: 30 µM; note: in the data most compounds retested in dose-response had high values
# Chromo domain-containing protein 1 (Saccharomyces cerevisiae (strain ATCC 204508 / S288c) (Baker's yeast)), sequence (P32657 whole entry, the tested form may be a part): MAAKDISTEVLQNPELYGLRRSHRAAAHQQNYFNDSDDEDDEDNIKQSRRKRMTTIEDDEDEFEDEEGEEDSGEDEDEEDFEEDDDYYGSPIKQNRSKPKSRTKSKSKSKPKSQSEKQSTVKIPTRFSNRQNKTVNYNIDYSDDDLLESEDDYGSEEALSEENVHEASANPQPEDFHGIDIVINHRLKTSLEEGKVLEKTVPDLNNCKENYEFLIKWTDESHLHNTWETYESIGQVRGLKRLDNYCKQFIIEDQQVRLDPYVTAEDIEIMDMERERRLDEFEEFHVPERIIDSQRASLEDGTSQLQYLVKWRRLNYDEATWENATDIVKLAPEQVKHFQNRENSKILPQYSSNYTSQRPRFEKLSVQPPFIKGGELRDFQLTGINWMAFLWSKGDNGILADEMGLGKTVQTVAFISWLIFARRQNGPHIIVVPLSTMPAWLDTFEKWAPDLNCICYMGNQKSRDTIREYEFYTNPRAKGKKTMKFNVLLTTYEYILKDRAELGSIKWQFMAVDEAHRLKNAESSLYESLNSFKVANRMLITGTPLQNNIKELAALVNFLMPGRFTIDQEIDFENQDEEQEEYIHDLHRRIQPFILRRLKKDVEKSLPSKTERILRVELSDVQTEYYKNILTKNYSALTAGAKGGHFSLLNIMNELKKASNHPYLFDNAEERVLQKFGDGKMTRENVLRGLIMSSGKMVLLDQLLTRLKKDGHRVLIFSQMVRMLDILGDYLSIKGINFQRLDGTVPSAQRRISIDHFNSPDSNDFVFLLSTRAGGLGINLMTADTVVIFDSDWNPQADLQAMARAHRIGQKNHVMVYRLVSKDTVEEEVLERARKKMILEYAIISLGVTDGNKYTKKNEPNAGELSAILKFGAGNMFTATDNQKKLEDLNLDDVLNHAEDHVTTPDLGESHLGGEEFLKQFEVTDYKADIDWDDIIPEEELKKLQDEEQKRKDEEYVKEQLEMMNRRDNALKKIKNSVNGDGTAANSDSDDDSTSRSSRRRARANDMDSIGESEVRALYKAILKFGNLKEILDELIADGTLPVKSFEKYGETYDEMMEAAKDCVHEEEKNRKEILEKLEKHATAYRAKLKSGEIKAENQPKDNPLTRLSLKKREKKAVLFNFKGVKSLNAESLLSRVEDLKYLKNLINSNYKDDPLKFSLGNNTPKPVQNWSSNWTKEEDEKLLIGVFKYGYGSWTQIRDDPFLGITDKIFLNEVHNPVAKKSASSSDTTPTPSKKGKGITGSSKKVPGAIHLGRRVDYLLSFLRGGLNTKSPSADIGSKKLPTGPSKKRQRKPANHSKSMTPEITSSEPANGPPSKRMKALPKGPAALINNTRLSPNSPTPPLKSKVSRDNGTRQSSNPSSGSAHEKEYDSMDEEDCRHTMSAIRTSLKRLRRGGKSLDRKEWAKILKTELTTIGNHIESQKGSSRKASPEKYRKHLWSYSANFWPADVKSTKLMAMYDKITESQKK
# Sialic acid-binding Ig-like lectin 9 (Homo sapiens), sequence (Q9Y336 whole entry): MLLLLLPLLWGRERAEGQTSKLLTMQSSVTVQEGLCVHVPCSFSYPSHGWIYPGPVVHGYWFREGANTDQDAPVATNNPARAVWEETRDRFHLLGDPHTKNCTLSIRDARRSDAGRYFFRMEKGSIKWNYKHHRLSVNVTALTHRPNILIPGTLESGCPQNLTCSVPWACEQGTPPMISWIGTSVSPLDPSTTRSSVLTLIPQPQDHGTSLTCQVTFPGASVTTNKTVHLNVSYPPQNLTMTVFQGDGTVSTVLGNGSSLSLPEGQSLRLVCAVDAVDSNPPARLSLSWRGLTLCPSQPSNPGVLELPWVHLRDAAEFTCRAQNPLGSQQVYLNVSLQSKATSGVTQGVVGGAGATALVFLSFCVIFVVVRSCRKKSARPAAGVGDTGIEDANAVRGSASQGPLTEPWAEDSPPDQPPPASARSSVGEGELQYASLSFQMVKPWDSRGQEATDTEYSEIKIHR
# Protein translocase subunit SecA (Escherichia coli (strain K12)), sequence (P10408 whole entry): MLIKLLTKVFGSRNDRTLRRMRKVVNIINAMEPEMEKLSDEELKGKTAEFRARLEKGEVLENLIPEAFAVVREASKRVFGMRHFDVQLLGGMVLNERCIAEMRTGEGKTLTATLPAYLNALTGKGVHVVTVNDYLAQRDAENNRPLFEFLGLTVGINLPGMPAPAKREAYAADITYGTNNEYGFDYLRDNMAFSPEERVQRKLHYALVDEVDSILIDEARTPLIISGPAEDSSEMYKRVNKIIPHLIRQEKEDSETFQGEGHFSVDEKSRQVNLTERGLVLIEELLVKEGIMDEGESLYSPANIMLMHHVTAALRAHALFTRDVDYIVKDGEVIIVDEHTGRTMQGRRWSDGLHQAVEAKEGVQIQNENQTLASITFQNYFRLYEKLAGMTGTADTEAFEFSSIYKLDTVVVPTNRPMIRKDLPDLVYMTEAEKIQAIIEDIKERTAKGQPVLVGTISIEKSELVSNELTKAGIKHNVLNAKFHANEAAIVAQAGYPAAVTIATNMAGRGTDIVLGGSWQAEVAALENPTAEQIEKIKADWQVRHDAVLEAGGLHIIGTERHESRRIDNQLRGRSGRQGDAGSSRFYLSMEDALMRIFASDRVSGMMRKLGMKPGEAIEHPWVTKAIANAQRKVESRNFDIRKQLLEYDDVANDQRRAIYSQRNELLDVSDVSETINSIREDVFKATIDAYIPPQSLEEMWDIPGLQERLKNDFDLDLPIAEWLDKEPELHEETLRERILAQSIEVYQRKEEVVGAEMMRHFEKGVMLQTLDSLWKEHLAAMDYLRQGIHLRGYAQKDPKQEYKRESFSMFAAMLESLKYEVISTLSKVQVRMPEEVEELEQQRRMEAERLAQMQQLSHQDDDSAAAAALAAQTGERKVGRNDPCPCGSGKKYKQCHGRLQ
Structure (SMILES),Percent Effect [1] [%],Percent Effect [2] [%],Percent Effect [3] [%],Percent Effect [4] [%],Percent Effect (Trypanosoma cruzi) [%],Percent Effect [5] [%],Percent Effect [6] [%],Percent Effect (Homo sapiens) [%],Percent Effect [7] [%],Percent Effect [8] [%],Percent Effect [9] [%]
CCCn1[nH]cc/c1=N\C(=O)CN1CCc2c(nc(C(C)C)n2C)C1,-0.801,20.8,-5.35,-15.6,-2.06,-4.84,11.6,18.7,8.57,23.5,-19.2
O=C(c1cccc(Cl)c1)N1CC[C@H]2[C@H]1CCN2CC1CCOCC1,-2.38,0,10.3,0.0847,0.197,1.17,9.78,-5.51,4.25,3.85,-5.25
CC(C)N1CCC(Cc2cncc(-c3ccccc3C(=O)O)n2)CC1,-3.85,8,9.75,5.58,-4.13,0.699,4.32,13.7,5.32,8.97,-3.75
O=C(c1cnccn1)N1CCc2ncnc(-c3cccnc3)c2CC1,-5.31,2.67,-1.38,-1.29,0.386,-43.5,6.33,-9.47,0,5,-3.12
COc1ccccc1C(O)CNC(=O)Nc1ncccc1C (configuration not stated),-3.85,12.7,3.4,-8.4,6.52,0,8.27,16.1,5.42,16.5,-4.09
Cn1ccnc1CN1CCN(Cc2ccccc2C#N)CC1,-5.61,18.4,-14.9,6.65,2.52,-0.719,6.34,5.87,12.3,18.5,-9.79
Cc1nn(C)c(N2CCOCC2)c1CNC(C)c1cccnc1 (configuration not stated),-3.55,6.94,-10.5,21.7,2.62,7.95,11.4,-22.8,3.16,10.3,-6.39
Cc1cnn(CC2CCCN2Cc2nc3ccccc3n2C)c1 (configuration not stated),-1.76,-10.1,-1.75,3.88,8.4,1.9,-1.23,-22.9,9.36,13.9,-3.16
CC(C)CC(=O)N1CC[C@@H]2[C@H](CC1)N(S(C)(=O)=O)CCS2(=O)=O,-4.61,18.9,-5.46,-1.46,5.66,25.8,14.1,6.42,5.94,13.4,-6.08
COc1ccc(Br)c(C(=O)NCCNc2ccc(C(F)(F)F)cn2)c1,0.559,18.2,8.45,-0.542,-1.08,0.21,10.9,-7.76,11.4,25.9,-25.7
O=C(CCn1ccccc1=O)Nc1ccc(F)c(Cl)c1,-5.08,8.11,-4.38,0.784,-2.44,3.72,10.7,-1.47,4.3,6.17,-7.68
CN(CC(=O)N1CCC(Oc2ccccc2)CC1)c1cnccn1,-3.37,21.6,-3.35,7.97,4.74,2.4,5.75,18.1,5.94,25.6,-8.13
CSCc1cccc(S(=O)(=O)NCCCO)c1,-4.83,5.2,5.07,1.97,-0.0983,-20.7,3.33,-20.6,5.38,11.1,-2.83
Cc1cc(C)c(CNC(=O)NCC(c2ccccc2)N(C)C)c(=O)[nH]1 (configuration not stated),-3.19,-2.63,-5.47,13.4,2.52,1.08,-0.592,4,7.39,18.5,-3.01
O=C(O)C1(Cc2cccc(-c3ccc(F)c(F)c3)c2)CCOCC1,-3.39,1.35,13.4,4.42,-1.78,1.16,5.93,28.6,-15.1,-11.7,-15
Cc1ccc(NC2CCN(C(=O)CCNS(C)(=O)=O)CC2)nn1,-4.31,-2.7,-5.25,9,-0.279,-5.36,-5.21,2.45,1.98,6.1,7.54
CCN(CC)Cc1cn2c(n1)CN(C(=O)c1cnccn1)CC2,-2.54,10.8,3.85,-1.54,-3.62,6.69,19.9,-5.71,3.24,7.69,0.514
Cc1cc(C[C@@H]2COC[C@H]2NCc2ccc(Br)s2)on1,-7.36,1.35,9.27,-0.828,-2.77,-7.19,-1.72,31.8,-2.15,-3.9,-6.34
CCCn1ncc(CN2C[C@@H]3CCCN3C[C@@H]2CCSC)c1C,0.712,9.46,3.26,-4.09,-5.93,-3.02,19.5,8.73,3.23,6.49,-15
CCc1nc(NS(=O)(=O)c2ccc(C)cc2Cl)no1,-5.01,-2.67,-2.5,11.5,4.19,1.56,-1.57,-10.5,2.73,6.17,-1.19
Cc1cc(C)cc(-c2ccc(CC3(C(=O)O)CCOCC3)cc2)c1,-8.77,-4.05,12.1,-1.64,-3.95,-3.48,1.25,18,-20.4,-37.7,-2.15
Cn1cc(-c2ncnc3c2CCN(C(=O)N2CCOCC2)CC3)cn1,-2.9,0,-3.79,15.2,3.03,1.24,9.53,-0.161,1.07,8.64,-11.6
